# Source: PubChem BioAssay (Tox21)
# “And” between values parts separate entries of the source, which are not always exact repeats. Identical values can stand only once. Records with an inconclusive call do not appear. Where a call stands in place of a potency, no number is given. A structure can be active in one record and inactive in another. The source made the active and inactive calls. Calls come from the whole dose curve; as a rule, active = well fitted curve in the direction sought with a large enough effect in the repeat runs; inconclusive = weak or mixed curves; inactive = no such curve, though single readings can be large; an effect the other way counts as inactive or inconclusive.
# How the values were obtained:
# [1] = Human pregnane X receptor (PXR) small molecule agonists, qHTS cell viability counter screen (AID 1346977); note: nearly all actives have a fitted effect of over 50% in size; note: potency is the fitted concentration of half-maximal effect
# Method in brief: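 Readout is CellTiter-Fluor fluorescence from PXR-Luc HepG2 cells. Plated cells rested 5hr, then were treated with compounds for 24hr at 37C and 5% CO2, with reagent present during the last hour.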
# [2] = Caspase-3/7 induction in HepG2 cells by small molecules, qHTS assay (AID 1346978); note: nearly all actives have a fitted effect of over 15% in size
# Method in brief: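 Wild-type HepG2 cells, 2,000/well, settled 5 hr at 37 C and 5% CO2, then compound-treated for 17 hr; caspase-3/7 activity read by luminescent Caspase-Glo 3/7 after 30 min at room temperature.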
# [3] = Caspase-3/7 induction in CHO-K1 cells by small molecules, qHTS cell viability counter screen (AID 1346979); note: nearly all actives have a fitted effect of over 35% in size; note: potency is the fitted concentration of half-maximal effect
# Method in brief: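 To flag cytotoxic compounds, treated CHO-K1 wild-type cells were given CellTiter-Fluor at 16hr and read fluorescently after 1hr at 37C; the caspase-3/7 luminescence was measured in these same wells.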
# [4] = Caspase-3/7 induction in CHO-K1 cells by small molecules, qHTS assay (AID 1346980); note: nearly all actives have a fitted effect of over 15% in size
# Method in brief: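 Wild-type CHO-K1 cells exposed to compounds for 17hr at 37 C, 5% CO2. Caspase-3/7 activity then measured by Caspase-Glo 3/7 luminescence after 30min at room temperature.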
# [5] = target: Nuclear receptor subfamily 1 group I member 2 (Homo sapiens) (UniProt O75469); assay: Human pregnane X receptor (PXR) small molecule agonists, qHTS assay (AID 1346982); note: nearly all actives have a fitted effect of over 35% in size; note: potency is the fitted concentration of half-maximal effect
# Nuclear receptor subfamily 1 group I member 2 (Homo sapiens), sequence (O75469 whole entry, looked up): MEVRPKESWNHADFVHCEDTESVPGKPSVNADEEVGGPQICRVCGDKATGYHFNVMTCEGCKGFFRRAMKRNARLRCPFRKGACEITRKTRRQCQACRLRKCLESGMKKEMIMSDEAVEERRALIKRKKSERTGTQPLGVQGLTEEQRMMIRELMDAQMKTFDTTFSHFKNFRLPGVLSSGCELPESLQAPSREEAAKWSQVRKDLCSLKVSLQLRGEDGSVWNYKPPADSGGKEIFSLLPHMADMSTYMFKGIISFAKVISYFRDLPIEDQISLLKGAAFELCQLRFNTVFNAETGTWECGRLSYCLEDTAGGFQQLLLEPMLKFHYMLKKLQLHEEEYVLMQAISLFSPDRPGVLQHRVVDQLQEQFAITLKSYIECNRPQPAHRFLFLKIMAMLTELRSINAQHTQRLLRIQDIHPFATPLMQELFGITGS
# Method in brief: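 Reporter HepG2 cells expressing PXR-Luc are cultured in charcoal-stripped FBS (5%), treated with compounds for 24 hr at 37 C, and assayed by ONE-Glo luminescence after 30 min at room temperature.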
# [6] = target: Nuclear receptor subfamily 1 group I member 2 (Rattus norvegicus) (UniProt Q9R1A7); assay: Rat pregnane X receptor (rPXR) activation by small molecules, qHTS assay (AID 1346983); conditions: rPXR luciferase reporter cells, One-Glo luminescence, 24 h; max activation: stronger effect = higher value; note: nearly all actives have a fitted effect of over 20% in size
# Nuclear receptor subfamily 1 group I member 2 (Rattus norvegicus), sequence (Q9R1A7 whole entry, looked up): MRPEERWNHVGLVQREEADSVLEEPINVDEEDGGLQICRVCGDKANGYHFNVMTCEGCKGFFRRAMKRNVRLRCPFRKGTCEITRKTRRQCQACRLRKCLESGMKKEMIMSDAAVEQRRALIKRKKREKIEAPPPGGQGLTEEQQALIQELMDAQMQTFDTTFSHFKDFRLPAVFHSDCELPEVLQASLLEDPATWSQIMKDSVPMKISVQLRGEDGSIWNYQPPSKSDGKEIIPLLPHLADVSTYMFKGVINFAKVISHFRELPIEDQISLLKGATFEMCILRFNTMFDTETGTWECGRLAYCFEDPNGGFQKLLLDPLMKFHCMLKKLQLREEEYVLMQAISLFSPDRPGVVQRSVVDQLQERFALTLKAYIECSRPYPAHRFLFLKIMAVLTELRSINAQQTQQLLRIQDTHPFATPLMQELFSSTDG
# Method in brief: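 Cell-based rPXR activation assay: rPXR cells, 2,000 per well, rested 5hr at 37 C, then exposed to compounds in DMSO for 24 hr at 37 C. Luciferase activity read by One-Glo luminescence after 30 min at room temperature.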
# [7] = target: Nuclear receptor subfamily 1 group I member 2 (Homo sapiens) (UniProt O75469); assay: CYP3A4 induction through human pregnane X receptor (PXR) by small molecules, qHTS assay (AID 1346984); note: nearly all actives have a fitted effect of over 40% in size
# Method in brief: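 Induction measured in HepG2-based DPX-2 cells co-expressing human PXR and a CYP3A4 promoter-driven luciferase. After a 24-hour compound exposure, cells received CYP3A4 luciferin substrate at 3uM final for 3 hours, and light output was then recorded.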
# [8] = target: Nuclear receptor subfamily 1 group I member 2 (Homo sapiens) (UniProt O75469); assay: Human pregnane X receptor (PXR) activation by small molecules, qHTS assay (AID 1346985); note: nearly all actives have a fitted effect of over 40% in size; note: potency is the fitted concentration of half-maximal effect
# Method in brief: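 DPX-2 cells (HepG2 co-transfected with a PXR response element and a CYP3A4-promoter luciferase construct) were seeded at 2,000 per well, rested 5 hr at 37C, then exposed to DMSO-dissolved compounds for 24 hr. Activation was read as luciferase luminescence.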
# [9] = target: Cytochrome P450 2D6 (Homo sapiens) (UniProt P10635); assay: Cytochrome P450 Family 2 Subfamily D Member 6 (CYP2D6) small molecule antagonists: luciferase reporter qHTS assay (AID 1671196); note: nearly all actives have a fitted effect of over 50% in size; note: potency is the fitted concentration of half-maximal effect
# Cytochrome P450 2D6 (Homo sapiens), sequence (P10635 whole entry, looked up): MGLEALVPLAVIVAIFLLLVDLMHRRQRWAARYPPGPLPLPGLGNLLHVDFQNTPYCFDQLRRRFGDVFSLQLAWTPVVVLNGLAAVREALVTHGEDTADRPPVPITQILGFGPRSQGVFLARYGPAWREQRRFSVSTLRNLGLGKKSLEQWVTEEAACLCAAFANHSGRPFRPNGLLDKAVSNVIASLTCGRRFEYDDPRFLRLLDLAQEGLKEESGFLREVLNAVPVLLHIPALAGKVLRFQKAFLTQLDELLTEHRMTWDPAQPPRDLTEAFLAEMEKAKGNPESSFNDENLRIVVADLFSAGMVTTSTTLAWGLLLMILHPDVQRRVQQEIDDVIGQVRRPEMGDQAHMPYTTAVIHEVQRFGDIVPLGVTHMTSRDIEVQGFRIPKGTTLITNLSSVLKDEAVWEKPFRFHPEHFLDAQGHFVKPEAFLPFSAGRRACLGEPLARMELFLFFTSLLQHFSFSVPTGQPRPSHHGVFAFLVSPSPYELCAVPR
# Method in brief: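 Test chemicals meet CYP2D6 plus proluciferin substrate (10 min, RT); NADPH regenerating solution then drives turnover for 1 h. Detection reagent halts the reaction; luminescence measured after 20 min.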
# [10] = target: Cytochrome P450 2C19 (Homo sapiens) (UniProt P33261); assay: Cytochrome P450 Family 2 Subfamily C Member 19 (CYP2C19) small molecule antagonists: luciferase reporter qHTS assay (AID 1671197); note: nearly all actives have a fitted effect of over 65% in size; note: potency is the fitted concentration of half-maximal effect
# Cytochrome P450 2C19 (Homo sapiens), sequence (P33261 whole entry, looked up): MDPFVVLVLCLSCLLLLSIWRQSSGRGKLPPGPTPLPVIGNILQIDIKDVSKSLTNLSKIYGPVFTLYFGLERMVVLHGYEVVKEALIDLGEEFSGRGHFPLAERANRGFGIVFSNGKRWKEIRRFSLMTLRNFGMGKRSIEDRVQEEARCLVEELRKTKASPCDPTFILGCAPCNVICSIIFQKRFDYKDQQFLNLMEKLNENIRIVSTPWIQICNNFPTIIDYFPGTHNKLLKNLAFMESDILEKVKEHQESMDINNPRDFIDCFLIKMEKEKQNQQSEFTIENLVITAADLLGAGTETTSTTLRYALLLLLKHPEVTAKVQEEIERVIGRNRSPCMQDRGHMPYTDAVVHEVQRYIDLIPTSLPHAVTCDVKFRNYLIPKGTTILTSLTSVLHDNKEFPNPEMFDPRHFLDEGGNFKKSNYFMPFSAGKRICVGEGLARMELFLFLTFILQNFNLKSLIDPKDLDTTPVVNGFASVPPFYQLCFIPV
# Method in brief: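 P450-Glo CYP2C19 system: enzyme-substrate mix with compound 10 min at room temperature, then NADPH regeneration solution, 1 h at 37C. Proluciferin-to-luciferin conversion detected by luminescence after 20 min with detection reagent; ketoconazole as positive control.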
# [11] = target: Cytochrome P450 2C9 (Homo sapiens) (UniProt P11712); assay: Cytochrome P450 Family 2 Subfamily C Member 9 (CYP2C9) small molecule antagonists: luciferase reporter qHTS assay (AID 1671198); note: nearly all actives have a fitted effect of over 50% in size; note: potency is the fitted concentration of half-maximal effect
# Cytochrome P450 2C9 (Homo sapiens), sequence (P11712 whole entry, looked up): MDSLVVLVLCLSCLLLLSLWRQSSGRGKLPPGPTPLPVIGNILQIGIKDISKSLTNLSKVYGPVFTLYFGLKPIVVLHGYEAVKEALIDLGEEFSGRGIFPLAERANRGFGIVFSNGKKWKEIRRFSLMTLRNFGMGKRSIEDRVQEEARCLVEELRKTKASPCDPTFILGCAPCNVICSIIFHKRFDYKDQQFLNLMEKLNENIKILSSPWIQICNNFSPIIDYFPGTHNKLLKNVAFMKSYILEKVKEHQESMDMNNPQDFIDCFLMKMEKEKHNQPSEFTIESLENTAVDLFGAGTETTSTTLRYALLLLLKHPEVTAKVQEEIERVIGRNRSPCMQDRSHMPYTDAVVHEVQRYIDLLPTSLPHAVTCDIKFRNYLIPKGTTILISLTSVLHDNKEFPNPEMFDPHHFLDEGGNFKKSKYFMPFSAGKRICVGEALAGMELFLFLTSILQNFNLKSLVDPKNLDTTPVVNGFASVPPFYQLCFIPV
# Method in brief: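 P450-Glo proluciferin substrate with CYP2C9 enzyme; 10 min RT preincubation, then NADPH regeneration 1 h at 37C; luciferin detection reagent 20 min RT, luminescence in relative luminescence units.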
# [12] = target: Cytochrome P450 1A2 (Homo sapiens) (UniProt P05177); assay: Cytochrome P450 Family 1 Subfamily A Member 2 (CYP1A2) small molecule antagonists: luciferase reporter qHTS assay (AID 1671199); note: nearly all actives have a fitted effect of over 50% in size; note: potency is the fitted concentration of half-maximal effect
# Cytochrome P450 1A2 (Homo sapiens), sequence (P05177 whole entry, looked up): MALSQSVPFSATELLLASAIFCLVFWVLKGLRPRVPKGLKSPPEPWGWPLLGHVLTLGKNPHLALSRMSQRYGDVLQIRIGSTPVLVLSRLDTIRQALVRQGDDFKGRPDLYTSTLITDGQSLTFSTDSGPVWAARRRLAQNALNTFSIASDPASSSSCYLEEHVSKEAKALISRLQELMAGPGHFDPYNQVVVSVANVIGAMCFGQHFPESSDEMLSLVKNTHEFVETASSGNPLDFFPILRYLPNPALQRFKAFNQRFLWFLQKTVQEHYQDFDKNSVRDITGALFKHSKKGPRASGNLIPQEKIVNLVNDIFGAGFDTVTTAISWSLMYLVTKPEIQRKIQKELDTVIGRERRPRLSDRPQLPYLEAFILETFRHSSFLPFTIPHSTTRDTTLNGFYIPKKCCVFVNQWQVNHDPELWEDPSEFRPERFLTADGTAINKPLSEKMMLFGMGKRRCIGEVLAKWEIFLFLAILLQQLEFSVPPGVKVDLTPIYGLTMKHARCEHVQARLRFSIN
# Method in brief: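 Steps: enzyme-substrate mix dispensed; test compounds and furafylline control pinned in; 10 min room temperature; NADPH regeneration solution added, 1 h; reaction stopped with luciferin detection reagent; luminescence read after 20 min.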
# [13] = target: Voltage-gated inwardly rectifying potassium channel KCNH2 (Homo sapiens) (UniProt Q12809); assay: Human Ether-a-go-go-Related Gene (hERG) channel small molecule antagonists: fluorescence cell-based qHTS assay (AID 1671200)
# Voltage-gated inwardly rectifying potassium channel KCNH2 (Homo sapiens), sequence (Q12809 whole entry, looked up): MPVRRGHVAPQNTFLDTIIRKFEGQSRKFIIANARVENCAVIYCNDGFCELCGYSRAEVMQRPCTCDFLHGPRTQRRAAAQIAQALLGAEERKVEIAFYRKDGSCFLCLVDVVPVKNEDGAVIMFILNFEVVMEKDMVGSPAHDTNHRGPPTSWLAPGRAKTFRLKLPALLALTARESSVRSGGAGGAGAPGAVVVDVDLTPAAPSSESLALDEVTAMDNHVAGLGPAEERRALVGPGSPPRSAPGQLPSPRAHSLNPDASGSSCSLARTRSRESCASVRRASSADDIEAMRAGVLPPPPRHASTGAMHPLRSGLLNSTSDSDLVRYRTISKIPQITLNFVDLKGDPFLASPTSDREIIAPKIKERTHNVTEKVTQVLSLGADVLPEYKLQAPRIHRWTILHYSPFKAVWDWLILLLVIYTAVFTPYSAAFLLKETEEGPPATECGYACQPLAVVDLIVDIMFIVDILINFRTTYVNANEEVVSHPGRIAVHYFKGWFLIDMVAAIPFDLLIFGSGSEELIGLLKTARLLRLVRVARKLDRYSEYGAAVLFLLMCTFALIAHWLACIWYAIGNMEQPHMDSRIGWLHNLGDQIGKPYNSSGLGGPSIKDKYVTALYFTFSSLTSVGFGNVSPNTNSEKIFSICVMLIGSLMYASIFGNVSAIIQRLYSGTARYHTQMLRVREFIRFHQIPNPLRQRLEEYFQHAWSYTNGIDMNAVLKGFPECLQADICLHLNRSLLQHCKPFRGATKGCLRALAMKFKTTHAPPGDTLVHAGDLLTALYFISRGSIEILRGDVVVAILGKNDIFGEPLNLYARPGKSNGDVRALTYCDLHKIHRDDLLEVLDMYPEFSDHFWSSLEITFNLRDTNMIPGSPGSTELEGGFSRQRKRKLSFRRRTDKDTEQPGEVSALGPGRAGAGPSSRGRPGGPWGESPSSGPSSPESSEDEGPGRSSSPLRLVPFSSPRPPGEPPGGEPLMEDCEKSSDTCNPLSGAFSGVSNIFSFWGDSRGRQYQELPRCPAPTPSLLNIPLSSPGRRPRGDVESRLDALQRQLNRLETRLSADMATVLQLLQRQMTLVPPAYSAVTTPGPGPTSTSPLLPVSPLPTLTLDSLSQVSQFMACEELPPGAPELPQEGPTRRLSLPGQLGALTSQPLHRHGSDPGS
# Method in brief: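 Measured: Tl+ flux via fluorescence (480/540 nm) in hERG-expressing U2OS cells after 1 h dye loading at room temperature.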
# [14] = target: Cytochrome P450 3A4 (Homo sapiens) (UniProt P08684); assay: Cytochrome P450 Family 3 Subfamily A Member 4 (CYP3A4) small molecule antagonists: luciferase reporter qHTS assay (AID 1671201)
# Cytochrome P450 3A4 (Homo sapiens), sequence (P08684 whole entry, looked up): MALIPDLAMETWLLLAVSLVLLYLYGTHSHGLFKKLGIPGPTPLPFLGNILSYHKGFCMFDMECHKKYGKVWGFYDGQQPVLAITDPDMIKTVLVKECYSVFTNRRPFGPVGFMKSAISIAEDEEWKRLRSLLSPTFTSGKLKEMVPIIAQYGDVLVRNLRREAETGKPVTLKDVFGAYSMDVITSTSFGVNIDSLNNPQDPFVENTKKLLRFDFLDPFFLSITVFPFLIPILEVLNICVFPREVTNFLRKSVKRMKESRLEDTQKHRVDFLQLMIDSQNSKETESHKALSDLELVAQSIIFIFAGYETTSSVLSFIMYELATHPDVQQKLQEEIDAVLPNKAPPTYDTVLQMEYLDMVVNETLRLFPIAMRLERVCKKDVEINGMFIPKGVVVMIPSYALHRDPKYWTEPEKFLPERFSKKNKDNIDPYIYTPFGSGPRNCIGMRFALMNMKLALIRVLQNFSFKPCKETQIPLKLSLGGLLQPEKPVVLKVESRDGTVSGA
# Method in brief: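 Setup: enzyme-substrate mix, compound pin transfer, 10 min RT. Reaction: NADPH regeneration solution, 1 h RT. Readout: detection reagent stops turnover, luminescence measured after 20 min, expressed in relative luminescence units.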
# [15] = Caspase-3/7 induction in HepG2 cells by small molecules, qHTS cell viability counter screen (AID 1346981); note: nearly all actives have a fitted effect of over 30% in size; note: potency is the fitted concentration of half-maximal effect
# Method in brief: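 In this quantitative HTS counter screen, compounds delivered in DMSO were left on unmodified HepG2 cells for 16 hr at 37 C. Viability was then determined fluorometrically with CellTiter-Fluor, in parallel with caspase-3/7 induction in the same wells.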
SMILES,Potency [1],Potency [2],Potency [3],Potency [4],Potency [5],max activation [6],Potency [7],Potency [8],Potency [9],Potency [10],Potency [11],Potency [12],Potency [13],Potency [14],Potency [15]
O=C(Nc1ccc(Cl)cc1)Nc1ccc(Cl)c(Cl)c1,7.08 µM (active) and 12.2 µM (active) and 13.3 µM (active),inactive,19.2 µM (active) and 17.2 µM (active) and 18.8 µM (active),inactive,7.66 µM (active),-13.1% (inactive),inactive,inactive,inactive,5 µM (active) and 7.1 µM (active) and 8.71 µM (active),5 µM (active) and 5.64 µM (active) and 4.9 µM (active),17.8 µM (active) and 22.4 µM (active) and 17.4 µM (active),inactive,inactive,–
COc1cc([C@@H]2c3cc4c(cc3[C@H](O)[C@H]3COC(=O)[C@H]23)OCO4)cc(OC)c1OC,inactive,inactive,8.6 nM (active) and 21.1 nM (active),inactive,0.0485 µM (active),–,–,14.1 µM (active),inactive,–,2.83 µM (active) and 2.19 µM (active),35.6 µM (active),inactive,–,–
O=P(O)(O)O,inactive,inactive,inactive,inactive,–,-4.8% (inactive),–,–,–,–,–,–,inactive,–,inactive
O=C(OCc1ccccc1)c1ccccc1O,inactive,inactive,inactive,inactive,–,–,–,–,inactive,5.6 µM (active) and 17.8 µM (active),35.6 µM (active),31.5 µM (active) and 28.3 µM (active),inactive,inactive,inactive
COC(=O)c1ccccc1,inactive,inactive,inactive,inactive,–,–,–,–,inactive,inactive,inactive,inactive,inactive,inactive,inactive
Nc1ncnc2nc[nH]c12,inactive,inactive,inactive,–,27.3 µM (active) and inactive,0.861% (inactive),inactive,inactive,inactive,inactive,inactive,inactive,inactive,inactive,inactive
CCCCC(CC)COCC1CO1 (centres undefined),inactive,inactive,inactive,inactive,–,–,–,–,inactive,inactive,inactive,inactive,inactive,inactive,inactive
CN(C)CCN(Cc1cccs1)c1ccccn1,inactive,inactive,inactive,inactive,–,-1.17% (inactive),inactive,inactive,–,inactive,inactive,inactive and 27.5 µM (active),–,–,inactive
Brc1cc(Oc2cc(Br)c(Br)c(Br)c2Br)c(Br)c(Br)c1Br,inactive,inactive,inactive,–,9.73 µM (active),–,–,–,inactive,10.1 µM (active) and inactive,–,inactive,inactive,inactive,inactive
c1ccc2cc(Nc3ccc(Nc4ccc5ccccc5c4)cc3)ccc2c1,inactive,inactive,inactive,–,–,–,–,–,inactive,inactive,inactive,–,inactive,inactive,inactive
Cc1ccc(C(=O)c2cc(O)c(O)c([N+](=O)[O-])c2)cc1,21.7 µM (active),inactive,43.3 µM (active),–,–,–,–,–,inactive,inactive,–,inactive,inactive,–,43.3 µM (active)
C=C(C)C(=O)OCCOC(=O)C(=C)C,inactive,inactive,inactive,–,inactive,–,–,–,inactive,inactive,inactive,inactive and 35.6 µM (active),inactive,inactive,inactive
c1cc(N(CC2CO2)CC2CO2)ccc1OCC1CO1 (centres undefined),61.1 µM (active),–,48.6 µM (active) and 27.3 µM (active),inactive,48.6 µM (active) and 24.3 µM (active),–,–,–,56.4 µM (active),inactive and 79.6 µM (active),63.4 µM (active) and 39.9 µM (active),63.3 µM (active),inactive,inactive,54.5 µM (active) and 27.3 µM (active)
COC(=O)Nc1nc2ccc(S(=O)c3ccccc3)cc2[nH]1 (centres undefined),inactive,inactive,8.41 µM (active),–,68.5 µM (active) and 8.41 µM (active),–,–,–,inactive,79.6 µM (active) and inactive,inactive,28.2 µM (active) and 17.4 µM (active),inactive,inactive,inactive
CC(C)CC(C)(O)C#CC(C)(O)CC(C)C (centres undefined),31.6 µM (active) and inactive,inactive,15 µM (active) and inactive,–,–,–,–,–,–,–,–,–,inactive,–,inactive
